The text below walks through data of ChEMBL document CHEMBL3988442, “University of Dundee, Small-Polar-MMV Screening Library” (2021).

Holding throughout (design): scale not given: direction of the effect not stated beside the values
Test [1] concerns the target Protein translocase subunit SecA (Escherichia coli (strain K12)) (UniProt P10408). The test is described as follows: Assay to Identify E. coli SecA ATPase Inhibitors. It is filed as functional. The note with it: 30 µM.
Test [2] has as its target T1, Ubiquitin-activating enzyme e1, putative (Leishmania donovani (strain BPK282A1)) (UniProt E9BSI1).
T1 sequence (whole entry): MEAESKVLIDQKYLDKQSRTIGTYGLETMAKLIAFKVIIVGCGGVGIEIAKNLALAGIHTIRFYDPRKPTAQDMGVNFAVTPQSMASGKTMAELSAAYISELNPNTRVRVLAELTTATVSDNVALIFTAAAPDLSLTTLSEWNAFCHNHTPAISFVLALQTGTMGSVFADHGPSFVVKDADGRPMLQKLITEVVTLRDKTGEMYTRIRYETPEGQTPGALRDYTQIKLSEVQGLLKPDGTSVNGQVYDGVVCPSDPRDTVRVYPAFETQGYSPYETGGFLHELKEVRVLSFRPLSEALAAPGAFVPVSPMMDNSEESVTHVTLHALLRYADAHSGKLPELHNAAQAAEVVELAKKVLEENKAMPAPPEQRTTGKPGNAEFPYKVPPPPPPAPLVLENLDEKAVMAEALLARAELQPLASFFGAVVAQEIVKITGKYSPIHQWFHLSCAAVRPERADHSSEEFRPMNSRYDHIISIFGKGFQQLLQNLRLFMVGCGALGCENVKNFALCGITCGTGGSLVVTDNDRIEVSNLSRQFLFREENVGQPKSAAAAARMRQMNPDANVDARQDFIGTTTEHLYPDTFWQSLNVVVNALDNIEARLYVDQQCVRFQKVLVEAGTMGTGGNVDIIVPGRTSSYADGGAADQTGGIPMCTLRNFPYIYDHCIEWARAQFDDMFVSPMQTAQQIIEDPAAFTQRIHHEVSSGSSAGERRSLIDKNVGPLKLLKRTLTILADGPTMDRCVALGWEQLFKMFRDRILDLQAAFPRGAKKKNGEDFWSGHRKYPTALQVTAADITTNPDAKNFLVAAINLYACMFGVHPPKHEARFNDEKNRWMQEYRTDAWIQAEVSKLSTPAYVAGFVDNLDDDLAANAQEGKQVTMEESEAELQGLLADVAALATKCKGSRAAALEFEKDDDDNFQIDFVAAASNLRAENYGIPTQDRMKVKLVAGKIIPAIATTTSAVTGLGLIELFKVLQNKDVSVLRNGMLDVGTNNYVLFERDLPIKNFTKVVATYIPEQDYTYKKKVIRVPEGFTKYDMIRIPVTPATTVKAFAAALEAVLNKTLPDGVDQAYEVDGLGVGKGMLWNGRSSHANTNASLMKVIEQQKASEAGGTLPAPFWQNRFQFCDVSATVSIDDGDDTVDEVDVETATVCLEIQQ
The test is described as follows: Leishmania donovani Ubiquitin Activating Enzyme (LdE1). It counts as functional. The note with it: 30 µM.

Test [3] concerns the target AMP-activated protein kinase, AMPK (Homo sapiens) (UniProt P54646+O43741+P54619+Q9UGJ0+Q9Y478+Q13131+Q9UGI9). The test is described as follows: AMP-dependent Kinase enzyme assay. An in vitro enzyme assay that detects ADP turnover that is directly proportional to AMPK activity. This uses naive AMPK that is activated during the assay with MK-8722. The note with it: 30 µM. It counts as functional.

In test [4] the target is Sialic acid-binding Ig-like lectin 9 (Homo sapiens) (UniProt Q9Y336). The test is described as follows: Hs-Siglec9 ALPHAscreen SOP 20170721. The settings on record: 10 µM.
Sequence of Sialic acid-binding Ig-like lectin 9 (Homo sapiens) (Q9Y336 whole entry): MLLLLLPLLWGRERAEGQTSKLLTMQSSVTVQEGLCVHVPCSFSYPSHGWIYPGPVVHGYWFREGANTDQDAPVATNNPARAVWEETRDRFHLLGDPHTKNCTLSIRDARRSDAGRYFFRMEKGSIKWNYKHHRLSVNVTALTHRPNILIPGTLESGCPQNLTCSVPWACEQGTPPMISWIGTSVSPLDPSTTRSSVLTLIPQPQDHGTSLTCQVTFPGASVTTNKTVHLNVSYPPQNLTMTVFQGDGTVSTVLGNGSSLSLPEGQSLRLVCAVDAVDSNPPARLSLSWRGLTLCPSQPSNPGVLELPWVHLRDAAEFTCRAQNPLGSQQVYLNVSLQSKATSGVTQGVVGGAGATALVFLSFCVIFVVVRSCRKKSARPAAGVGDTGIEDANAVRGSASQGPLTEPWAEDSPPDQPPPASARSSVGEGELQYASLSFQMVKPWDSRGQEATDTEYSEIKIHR
The next test concerns Trypanosoma cruzi. The test is described as follows: Trypanosoma cruzi phosphomannomutase and mannose-1-phosphate guanylyltransferase assay. The settings on record: 10 µM. It counts as functional.
Test [5] addresses T2, Arginase-2, mitochondrial (Homo sapiens) (UniProt P78540).
T2 sequence (whole entry): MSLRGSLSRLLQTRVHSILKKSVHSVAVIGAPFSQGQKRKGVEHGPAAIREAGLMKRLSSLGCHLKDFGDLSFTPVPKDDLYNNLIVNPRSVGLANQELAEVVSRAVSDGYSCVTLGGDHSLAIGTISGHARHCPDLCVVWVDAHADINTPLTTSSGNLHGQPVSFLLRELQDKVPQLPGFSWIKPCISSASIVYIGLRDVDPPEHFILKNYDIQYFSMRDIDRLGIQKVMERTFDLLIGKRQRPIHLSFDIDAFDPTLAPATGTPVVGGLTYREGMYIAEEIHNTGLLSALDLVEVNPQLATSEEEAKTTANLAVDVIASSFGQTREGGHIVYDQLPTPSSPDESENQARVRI
The test is described as follows: in vitro enzyme assay to detect the production of urea directly proportional to the activity of Arginase II. Also: in the data most compounds retested in dose-response had high values. The settings on record: 33.3 µM. It counts as functional.

The target in test [6] is T3, Proteasome subunit beta (Trypanosoma cruzi) (UniProt O96673).
T3 sequence (whole entry): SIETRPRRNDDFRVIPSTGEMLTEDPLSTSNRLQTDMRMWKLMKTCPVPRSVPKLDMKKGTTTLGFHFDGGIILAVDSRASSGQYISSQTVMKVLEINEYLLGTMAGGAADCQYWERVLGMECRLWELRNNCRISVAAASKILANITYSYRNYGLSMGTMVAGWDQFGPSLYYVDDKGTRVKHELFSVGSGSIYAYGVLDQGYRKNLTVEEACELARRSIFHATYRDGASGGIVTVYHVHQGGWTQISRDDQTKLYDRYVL
The test is described as follows: Trypanosoma cruzi proteasome chymotrypsin-like activity (TcProtChymo) assay. Also: in the data most compounds retested in dose-response had high values. It counts as functional. The settings on record: 9.37 µM.

For another test, the species on record is Homo sapiens. The test is described as follows: To identify inhibition of the IFN signalling (Jak-Stat) pathway via expression of an eGFP reporter gene under the control of an IFN-stimulated response element (ISRE) containing MxA promoter. It is filed as functional. The settings on record: 30 µM. For orientation: A reporter such as luciferase makes a cellular process visible.

Test [7] addresses T4, Tyrosyl-tRNA synthetase, putative (Trypanosoma cruzi (strain CL Brener)) (UniProt Q4DSP6).
T4 sequence (whole entry): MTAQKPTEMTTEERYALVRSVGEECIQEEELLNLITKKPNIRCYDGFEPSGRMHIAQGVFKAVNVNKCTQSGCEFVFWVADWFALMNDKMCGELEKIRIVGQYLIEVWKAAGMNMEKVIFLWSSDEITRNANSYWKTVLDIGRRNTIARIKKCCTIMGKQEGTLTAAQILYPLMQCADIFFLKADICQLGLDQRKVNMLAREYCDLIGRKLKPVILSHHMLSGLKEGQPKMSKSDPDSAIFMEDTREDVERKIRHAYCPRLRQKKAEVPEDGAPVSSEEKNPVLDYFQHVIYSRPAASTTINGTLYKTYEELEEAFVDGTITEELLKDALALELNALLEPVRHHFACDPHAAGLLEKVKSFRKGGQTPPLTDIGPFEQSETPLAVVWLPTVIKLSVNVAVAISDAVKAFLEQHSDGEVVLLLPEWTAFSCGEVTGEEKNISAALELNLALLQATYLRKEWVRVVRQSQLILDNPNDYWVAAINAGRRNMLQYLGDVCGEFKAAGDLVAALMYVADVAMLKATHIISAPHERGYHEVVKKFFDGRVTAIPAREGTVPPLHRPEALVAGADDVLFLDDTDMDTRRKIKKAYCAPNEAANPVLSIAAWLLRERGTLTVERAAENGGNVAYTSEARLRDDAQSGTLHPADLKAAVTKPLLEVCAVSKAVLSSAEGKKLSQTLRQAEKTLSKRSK
The test is described as follows: Trypanosoma cruzi tyrosyl tRNA synthetase (TcYRS) _High Tyrosine SOP. Also: in the data most compounds retested in dose-response had high values. It counts as functional. The settings on record: 30 µM.

The target in test [8] is T4, Tyrosyl-tRNA synthetase, putative (Trypanosoma cruzi (strain CL Brener)). The test is described as follows: Trypanosoma cruzi tyrosyl tRNA synthetase (TcYRS) SOP. It counts as functional. The note with it: 30 µM.
Test [9] concerns the target Chromo domain-containing protein 1 (Saccharomyces cerevisiae (strain ATCC 204508 / S288c) (Baker's yeast)) (UniProt P32657). The test is described as follows: ScCHD-1 Enzyme Inhibition Assay. Also: in the data most compounds retested in dose-response had high values. It is filed as functional. The note with it: 30 µM.

For some of these results: Measured potencies and affinities stand elsewhere.

Sequence of Chromo domain-containing protein 1 (Saccharomyces cerevisiae (strain ATCC 204508 / S288c) (Baker's yeast)) (P32657 whole entry, the tested form may be a part): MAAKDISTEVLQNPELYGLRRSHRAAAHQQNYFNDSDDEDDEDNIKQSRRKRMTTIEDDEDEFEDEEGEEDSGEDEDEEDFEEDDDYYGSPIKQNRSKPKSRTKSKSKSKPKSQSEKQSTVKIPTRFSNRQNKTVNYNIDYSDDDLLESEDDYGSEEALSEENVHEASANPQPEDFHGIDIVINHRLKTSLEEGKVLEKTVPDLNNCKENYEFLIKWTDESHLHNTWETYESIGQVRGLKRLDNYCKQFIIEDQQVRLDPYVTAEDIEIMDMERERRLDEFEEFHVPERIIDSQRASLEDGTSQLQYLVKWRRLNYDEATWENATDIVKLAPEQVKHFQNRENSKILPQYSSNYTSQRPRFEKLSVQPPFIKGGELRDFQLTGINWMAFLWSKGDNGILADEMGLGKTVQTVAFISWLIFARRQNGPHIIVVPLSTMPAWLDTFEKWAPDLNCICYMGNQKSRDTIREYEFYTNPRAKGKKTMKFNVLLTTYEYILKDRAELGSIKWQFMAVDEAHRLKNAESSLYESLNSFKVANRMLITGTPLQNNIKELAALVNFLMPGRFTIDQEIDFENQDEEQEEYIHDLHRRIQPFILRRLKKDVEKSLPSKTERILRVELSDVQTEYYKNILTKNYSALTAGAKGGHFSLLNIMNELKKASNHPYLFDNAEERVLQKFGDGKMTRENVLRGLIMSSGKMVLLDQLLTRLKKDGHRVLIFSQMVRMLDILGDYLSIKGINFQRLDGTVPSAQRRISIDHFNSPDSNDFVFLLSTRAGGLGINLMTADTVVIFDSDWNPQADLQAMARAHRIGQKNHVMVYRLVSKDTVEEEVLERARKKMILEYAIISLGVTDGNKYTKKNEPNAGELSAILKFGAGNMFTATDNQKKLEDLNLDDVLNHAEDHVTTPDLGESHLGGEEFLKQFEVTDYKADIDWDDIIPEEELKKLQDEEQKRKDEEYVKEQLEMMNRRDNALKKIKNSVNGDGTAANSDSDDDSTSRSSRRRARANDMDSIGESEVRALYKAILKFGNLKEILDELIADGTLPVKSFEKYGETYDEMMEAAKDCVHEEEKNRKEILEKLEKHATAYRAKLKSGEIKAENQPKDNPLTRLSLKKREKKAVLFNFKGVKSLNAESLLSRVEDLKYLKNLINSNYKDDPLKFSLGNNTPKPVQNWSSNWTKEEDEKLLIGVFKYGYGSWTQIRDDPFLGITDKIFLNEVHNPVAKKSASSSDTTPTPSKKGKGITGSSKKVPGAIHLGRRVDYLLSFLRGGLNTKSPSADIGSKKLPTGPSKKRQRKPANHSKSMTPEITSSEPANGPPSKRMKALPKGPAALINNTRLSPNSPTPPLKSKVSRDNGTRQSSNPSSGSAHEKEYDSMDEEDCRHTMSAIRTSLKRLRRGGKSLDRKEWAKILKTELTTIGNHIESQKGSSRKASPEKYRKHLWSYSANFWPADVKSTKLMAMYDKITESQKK
Sequence of Protein translocase subunit SecA (Escherichia coli (strain K12)) (P10408 whole entry): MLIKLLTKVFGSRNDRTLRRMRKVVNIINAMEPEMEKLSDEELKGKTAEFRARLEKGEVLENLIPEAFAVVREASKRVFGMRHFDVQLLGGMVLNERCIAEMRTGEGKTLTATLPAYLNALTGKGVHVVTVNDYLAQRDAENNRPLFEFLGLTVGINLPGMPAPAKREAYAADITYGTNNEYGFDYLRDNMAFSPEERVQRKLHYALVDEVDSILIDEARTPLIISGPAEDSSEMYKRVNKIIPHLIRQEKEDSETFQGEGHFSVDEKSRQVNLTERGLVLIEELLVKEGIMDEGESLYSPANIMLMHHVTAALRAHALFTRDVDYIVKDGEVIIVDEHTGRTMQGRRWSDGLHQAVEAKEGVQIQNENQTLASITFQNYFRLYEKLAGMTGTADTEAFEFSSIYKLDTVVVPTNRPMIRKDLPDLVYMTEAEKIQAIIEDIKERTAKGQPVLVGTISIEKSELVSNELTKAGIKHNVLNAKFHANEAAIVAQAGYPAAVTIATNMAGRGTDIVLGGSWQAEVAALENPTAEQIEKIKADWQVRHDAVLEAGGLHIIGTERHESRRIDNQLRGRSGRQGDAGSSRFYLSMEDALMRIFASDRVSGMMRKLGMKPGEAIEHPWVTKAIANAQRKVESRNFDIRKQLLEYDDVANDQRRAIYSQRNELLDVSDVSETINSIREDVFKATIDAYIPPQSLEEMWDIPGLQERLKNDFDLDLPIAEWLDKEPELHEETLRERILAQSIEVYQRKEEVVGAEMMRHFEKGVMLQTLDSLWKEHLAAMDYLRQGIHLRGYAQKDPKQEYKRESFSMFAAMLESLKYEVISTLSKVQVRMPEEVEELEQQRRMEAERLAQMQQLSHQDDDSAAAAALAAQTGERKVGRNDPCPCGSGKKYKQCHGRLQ

Turning to `Cc1cccc(-c2ccc(C(=O)NCCN(C)C3CC3)c(=O)[nH]2)c1`, the Percent Effect was -4.4% in [1]; 0% in test [2]; -7.73% in [3]; -0.0788% in test [4]; -4.43% in the test with Trypanosoma cruzi; 4.41% in test [5]. Besides, the Percent Effect was -0.721% in [6]; 19% in the test filed under Homo sapiens; 0.493% in [7]; 6.17% in test [8]; -1.94% in [9].

`CCC(CNC(=O)c1ccc(Br)o1)N1CCc2ccccc2C1` (stereo unspecified): the Percent Effect is -2.45% in test [1]; -2.7% in test [2]; -0.754% in test [3]; 2.18% in [4]; 2.51% with Trypanosoma cruzi; -2.38% in test [5]. The Percent Effect in test [6] is 10.9%; in the test listed under Homo sapiens it was 11.9%; in test [7] it was 0.529%; in test [8], -4.88%; in test [9], -2.21%.

For `Cc1ccccc1OCCC(=O)OC(C)C(=O)Nc1sccc1C(N)=O` (stereo unspecified), the Percent Effect in test [1] is -2.66%; in test [2], -2.7%; in [3], 6.19%; in test [4], -3.07%; with Trypanosoma cruzi it was -9.09%; in [5], -10.2%. The Percent Effect is 8.33% in test [6]; 44.8% in the test filed under Homo sapiens; -15.1% in [7]; -16.1% in [8]; 15.1% in test [9].

On to `COc1ccc(-c2cnc(CN3CCn4c(C)nnc4C3)o2)cc1`, for which the Percent Effect was -8.18% in test [1]; 5.26% in test [2]; -2.37% in test [3]; 6.41% in test [4]; 10.9% in the test with Trypanosoma cruzi; -3.06% in [5]. Moreover, the Percent Effect was 7.18% in test [6]; 11.6% in the test listed under Homo sapiens; 6.37% in test [7]; 19.5% in test [8]; -14.7% in [9].

Consider `O=C(CCc1ccccn1)N1CCN(C(=O)CC2CCCCC2)CC1`, for which the Percent Effect is -6.55% in test [1]; 15.6% in test [2]; -6.12% in test [3]; -12.3% in test [4]; 4.41% in the test with Trypanosoma cruzi; -5.68% in [5]. Moreover, the Percent Effect in [6] was 10.9%; in the test listed under Homo sapiens, 4.51%; in test [7], 5.71%; in [8], 18.8%; in test [9] it was -18.5%.

For the compound `CC(C)Oc1ncccc1CNC(=O)C1CCCN(C(=O)C2CC2)C1` (stereo unspecified), the Percent Effect was -5.21% in test [1]; 5.26% in test [2]; -7.89% in [3]; -1.61% in [4]; -4.89% in the test with Trypanosoma cruzi; 0% in test [5]. The Percent Effect was 7.52% in test [6]; 24.1% in the test listed under Homo sapiens; 2.45% in test [7]; 7.32% in test [8]; -4.9% in test [9].

For `Cc1cc(=O)n(CC(=O)NCC2CCCO2)c(-c2ccc(F)cc2)n1` (stereo unspecified), the Percent Effect was -8.1% in test [1]; 0% in test [2]; 1.45% in test [3]; -2.38% in test [4]; -3.83% with Trypanosoma cruzi; 2.76% in test [5]. In addition, the Percent Effect is 7.49% in test [6]; 22.5% in the test filed under Homo sapiens; -1.07% in test [7]; -3.7% in test [8]; 3.12% in test [9].

For `CSc1ccccc1CN1CCCn2nc(CNC(=O)N(C)C)cc2C1`, the Percent Effect was -2.86% in [1]; 8.22% in test [2]; -6.48% in test [3]; 20.7% in [4]; 3.13% in the test with Trypanosoma cruzi; 4.09% in test [5]. The Percent Effect in test [6] was found to be 6.92%; in the test filed under Homo sapiens, 9.78%; in [7] it was 4.3%; in test [8] it was 12.5%; in [9] it was 97.4%.

`COc1cccc2ccn(CCC(=O)N3CCCC(C(=O)O)C3)c12` (stereo unspecified): the Percent Effect in test [1] was -7.04%; in test [2] it was 21.1%; in [3], 5.95%; in test [4] it was -0.508%; in the test with Trypanosoma cruzi it was 3.8%; in test [5] it was -1.18%. In addition, the Percent Effect in [6] was 14.1%; in the test filed under Homo sapiens it was 6.03%; in [7] it was 2.13%; in test [8], 10.4%; in test [9] it was -7.67%.

For `CN(Cc1cnn(C)c1)C(=O)NC1CCC(O)CC1` (stereo unspecified), the Percent Effect in test [1] is -2.67%; in test [2], 4.17%; in test [3], -6.32%; in test [4] it was 15.8%; with Trypanosoma cruzi it was 2.82%; in test [5], 9.71%. The Percent Effect is 13% in test [6]; -3.51% in the test listed under Homo sapiens; 0% in test [7]; 2.56% in test [8]; -2.95% in test [9].

As for `Cc1cc(C2CCCN2CC(=O)N(CCC#N)c2ccccc2F)on1` (stereo unspecified), the Percent Effect in test [1] is -2.04%; in test [2], 10.8%; in test [3], -3.15%; in test [4] it was 8.81%; in the test on Trypanosoma cruzi, 4.18%; in [5], -4.99%. For the same compound, the Percent Effect was 19.4% in test [6]; 8.68% in the test filed under Homo sapiens; 3.96% in [7]; 23.2% in test [8]; -6.79% in [9].
